High-throughput results deposited in PubChem by several laboratories.
MazEF act: MazEF (E. coli) toxin RNase activation; P0AE70; FAM/BHQ RNA-DNA oligo cleavage fluorescence, 5 h; activation, % at 20 µM; actives 0.32% (n = 350,000); in the data active = activation above about 50%
Target sequence (P0AE70 whole entry, looked up): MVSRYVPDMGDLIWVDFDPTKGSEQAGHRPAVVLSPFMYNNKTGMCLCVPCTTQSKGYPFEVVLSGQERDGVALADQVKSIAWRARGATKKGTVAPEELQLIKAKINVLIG
BoNT A protease: BoNT A light chain protease inhibition. actives 0.17% (n = 360,000). inhibition, % at 10 µM. multiplex microsphere protease substrate cleavage, flow cytometry; also: plate controls were buffer without enzyme for full effect and enzyme alone for no effect
BoNT F protease: blocks Botulinum neurotoxin F light chain protease | inhibition, % at 10 µM | Multiplex microsphere protease cleavage assay, flow cytometry | actives 0.22% (n = 360,000); in the data active = inhibition above about 35%, passing the limit was not always enough; inconclusive = no clear call, values can overlap the other calls; also: plate controls were buffer without enzyme for full effect and enzyme alone for no effect
Anthrax LF inh2: anthrax lethal factor protease inhibition | P15917 | actives 0.12% (n = 360,000) | AID 588501 | multiplex microsphere protease cleavage assay, LF | inhibition, % at 10 µM; also: plate controls were buffer without enzyme for full effect and enzyme alone for no effect
Autofluor counter: compound fluorescence in toxin protease inhibitor counterscreen; compound autofluorescence counterscreen, microsphere flow cytometry; active compounds read high; fluorescence intensity (no concentration beside the values); actives 3.1% (n = 360,000); in the data active = fluorescence intensity above about 16000; inconclusive = no clear call, values can overlap the other calls
SSB-PriA inh: blocks PriA binding to SSB C-terminal tail | actives 0.6% (n = 430,000) | inhibition, % at 33 µM | AlphaScreen SSBct-PriA binding, biotinylated peptide; in the data active = inhibition mostly above about 37%, no sharp cut-off; inactive = mostly below about 20%;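 also: plate controls were negative control peptide for no effect and reference peptide for full effect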
Starred values were filed as active, the others as inactive; ? = inconclusive; · = no result given. Rows were chosen to be rich in hits. Some 3.3% of all compounds tested hit in one or more screens of this group. Rule as the data show it, unless noted: active = inhibition above about 30%; inconclusive = no clear call, values can overlap the other calls; inactive = below that.

SMILES	MazEF act	BoNT A protease	BoNT F protease	Anthrax LF inh2	Autofluor counter	SSB-PriA inh
COc1cc(C=NN2CCN(c3ccccc3OC)CC2)ccc1O	·	·	·	·	·	16
COc1ccc(CNC(=O)C2CCN(C(=O)N(C)C)CC2)c(OC)c1	4	?	-3	-4	16860*	-19
CN1C=CC2=C(C#N)C(N)C(C#N)(C#N)[C@H](c3ccccc3)[C@H]2C1 (some centres not stated)	12	0	0	0	16327*	6
COc1ccc(CC(=O)n2nc(-c3ccc(Cl)cc3)nc2NCc2ccco2)cc1	-2	?	-6	-5	24639*	-16
CCCCOC(=O)Cn1c2ccc(OC)cc2c2nc3ccccc3nc21	215*	-1	0	-2	12443	-6
Cn1nnc2sc3c(c2c1=O)CCCC3	-2	-2	-5	-1	23005*	1
O=C(N/C(=C\c1cn(-c2ccccc2)nc1-c1cccs1)C(=O)N1CCCC1)c1ccccc1	·	·	·	·	·	2
Cc1cccc2c3nc4ccccc4nc3n(C)c12	165*	45*	4	7	4110	-37
COc1cc2sc(-c3ccccc3OC)c(-c3ccc(OCCN4CCCCC4)cc3)c2cc1OC	5	-1	-13	-2	4187	46*
CN1NC(C(=O)Nc2nc(-c3ccccn3)cs2)=CCC1=O	·	·	·	·	·	124*
CCCN1CCCc2cc(CCNC(=O)C(=O)NCC)ccc21	·	·	·	·	·	24
Cc1cc(C(=O)NN=Cc2ccc(-c3cccc(Cl)c3Cl)o2)n[nH]1	·	·	·	·	·	2
Cc1ccc(/C=N/n2c(C)n[nH]c2=S)o1	-6	1	3	0	22498*	·
COc1ccccc1-c1cc2c(SCC(=O)Nc3ccccc3)nccn2n1	·	·	·	·	·	-8
Cc1sc(NC(=O)c2ccco2)c(C(N)=O)c1C	·	·	·	·	·	-17
CN(C)CCCN(C(=O)c1ccc(S(=O)(=O)N2CCCc3ccccc32)cc1)c1nc2c(F)cc(F)cc2s1	·	·	·	·	·	-15
CCOc1ccc(C(=O)Nc2sc3c(c2C(=O)NCc2cccnc2)CCCC3)cc1	·	·	·	·	·	-15
O=C(CS(=O)c1ccc(C(F)(F)F)cc1[N+](=O)[O-])Oc1ccc(Cl)cc1 (configuration not stated)	-4	-1	0	-7	22500*	0
CCc1ccc(OCC(=O)Nc2ccc(S(=O)(=O)N3CCCC3)cc2)c(Br)c1	1	-3	-5	-2	23390*	-11
CC(C)(C)c1ccc(C(=O)Nc2c3c(nn2C(C)(C)C)CS(=O)(=O)C3)cc1	1	4	-8	-6	?	-8
CCc1ccc(N2C(=O)N(c3cccc(C(F)(F)F)c3)C3CS(=O)(=O)CC32)cc1 (configuration not stated)	·	·	·	·	·	-1
CCOC(=O)c1cnn(-c2nc(-c3ccccc3F)cs2)c1C(F)(F)F	-4	?	0	-12	19894*	-15
O=C(COc1ccc(Cl)cc1Cl)NCCOc1ccccc1	·	·	·	·	·	-23
Oc1ccc(Br)c2cccnc12	·	·	·	·	·	52
Cc1cc(NS(=O)(=O)c2ccc(NC(=O)c3ccco3)cc2)nc(C)n1	3	-4	-9	-1	21969*	-8
SMILES	MazEF act	BoNT A protease	BoNT F protease	Anthrax LF inh2	Autofluor counter	SSB-PriA inh
COc1ccc([C@H]2CCCCN(C(=O)c3cc(-c4cccs4)nn3C)C2)cc1	·	·	·	·	·	10
CNC(=O)C1CC(=O)N(c2ccc(OCC(=O)Nc3ccccc3)cc2)C1 (configuration not stated)	4	-1	-3	-8	3727	-13
CCN(CC)S(=O)(=O)c1ccc(C(=O)Nc2c3c(nn2C(C)(C)C)CS(=O)(=O)C3)cc1	4	0	0	-1	23143*	-14
O=C(C=Cc1ccccc1)c1ccc([N+](=O)[O-])cc1	4	0	-2	-5	3521	3
Cc1ccc(C(=O)COC(=O)CSc2cccc3cccnc23)c(C)c1	-6	0	-10	-2	3460	78*
CSc1ccc(-c2nc(CSCC(=O)NC3CC3)c(C)o2)cc1	-27	-1	-3	-3	4827	-12
COc1ccc(F)cc1S(=O)(=O)N1CC(C)CC(C)C1 (configuration not stated)	-3	-1	-3	-5	20024*	-16
